Source: PubChem BioAssay (National Center for Advancing Translational Sciences (NCATS))
Only some compounds are listed: those with a hit (about 7.4% of all), similar ones and a draw of the others.
SMN2 splice up = qHTS Assay for Enhancers of SMN2 Splice Variant Expression; HEK293 SMN2-luciferase splicing reporter, luminescence, 30-36 h; Potency, µM (highest dose often 46.1 µM), for inactives: at the top dose activity change, positive = activation, usual class: activators; 2.8% of 210,000 active; AID 1458, 2008; further: % of control where 0% means no effect; nearly all actives have a fitted effect of over 55% in size
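HEK293 cells carry an SMN2 […]–luciferase reporter in which exon 7 inclusion puts luciferase in frame. Cells were plated 10-12 h before compound addition, then incubated 30-36 h at 37C. ONE-Glo luminescence was read; sodium butyrate at 4.5 mM final served as control.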
FLuc modulator = qHTS profiling assay for firefly luciferase inhibitor/activator using purifed enzyme and Km concentrations of substrates (counterscreen for miR-21 project) | purified FLuc, Km substrates, luminescence inhibition | Luciferin 4-monooxygenase (Photinus pyralis), P08659 | AID 588342, 2011 | 6.9% of 360,000 active | Potency, µM (top dose mostly 57.5 µM), for inactives: top-dose activity change, negative = inhibition, hits mostly inhibitors;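 further: plate controls were vehicle for no effect and reference inhibitor for full effect; nearly all actives have a fitted effect of over 55% in size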
Target sequence (P08659 whole entry, looked up): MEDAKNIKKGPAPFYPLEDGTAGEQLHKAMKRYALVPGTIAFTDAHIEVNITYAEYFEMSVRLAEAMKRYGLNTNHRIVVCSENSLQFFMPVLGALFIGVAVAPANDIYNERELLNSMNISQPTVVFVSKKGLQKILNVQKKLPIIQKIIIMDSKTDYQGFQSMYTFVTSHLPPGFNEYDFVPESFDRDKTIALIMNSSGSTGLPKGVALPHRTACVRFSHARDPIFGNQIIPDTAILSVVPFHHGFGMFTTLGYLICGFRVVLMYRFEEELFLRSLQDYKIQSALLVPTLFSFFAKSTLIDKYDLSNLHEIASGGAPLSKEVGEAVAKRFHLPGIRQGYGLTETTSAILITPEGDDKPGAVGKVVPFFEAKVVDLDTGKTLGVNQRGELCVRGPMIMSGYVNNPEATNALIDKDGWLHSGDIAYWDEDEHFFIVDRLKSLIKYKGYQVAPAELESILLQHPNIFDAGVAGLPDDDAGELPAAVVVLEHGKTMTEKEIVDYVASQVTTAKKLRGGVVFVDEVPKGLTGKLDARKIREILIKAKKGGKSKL
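Biochemical qHTS of compounds, final roughly 60 µM downward over six points, against 10 nM purified firefly luciferase using Km concentrations of substrates (10 uM D-luciferin, 10 uM ATP) in Tris acetate pH 7.5 buffer; luminescence output.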
Rab9 promoter act = qHTS Assay for Rab9 Promoter Activators | AID 485297, 2010 | Potency, µM (series often up to 9.22 µM), for the others: at the top dose activation, negative = inhibition, most hits filed as activators | Huh7 Rab9 promoter-luciferase reporter, luminescence, 24 h | 2.8% of 320,000 active; further: % of control where 0% means no effect; nearly all actives have a fitted effect of over 60% in size
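Luciferase signal after 10 min detection reagent at ambient indicates Rab9 promoter upregulation; stably transfected Huh7 cells were treated 24 h with compound in DMSO at 37 °C, 5% CO2.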
ELG1 genotoxic = qHTS screen for small molecules that induce genotoxicity in human embryonic kidney (HEK293T) cells expressing luciferase-tagged ELG1; HEK293T ELG1-luciferase reporter, luminescence, 16 h; Potency, µM (highest dose often 46 µM), for inactives: top-dose activity change, positive = activation, usual class: activators; 1.3% of 330,000 active; further: % of control where 0% means no effect; nearly all actives have a fitted effect of over 60% in size
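ELG1-luciferase HEK293T cells, 2,000/well; compound pinned in; 16 hr, 37 °C, 5% CO2; ONE-Glo, 30 min RT; luminescence on CCD imager.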
KinaseGlo FLuc = Counterscreen for Luciferase (Kinase-Glo TM) Inhibition; Luciferin 4-monooxygenase (Photuris pensylvanica), Q27757; Potency, µM (titrated, usually from 38.3 µM), without a hit: at the highest dose activity change, negative = inhibition, most hits filed as inhibitors; 0.28% of 200,000 active; Kinase-Glo luciferase, ATP luminescence, 8 min; further: on the % scale 0 is the no-effect control and ±100 the full control effect; nearly all actives have a fitted effect of over 60% in size
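Recombinant Kinase-Glo luciferase, 10 uM ATP (linear range), luciferin; imidazole pH 7.2 / KCl / MgCl2 / Tween / BSA buffer; 8 min RT; luminescence.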
NPC1 promoter act = qHTS Assay for NPC1 Promoter Activators; Huh7 NPC1 promoter luciferase reporter, 24 h; Potency, µM (titrated, usually from 9.22 µM), for inactives: at the highest dose activation, actives largely listed as activators; 2.4% of 320,000 active; AID 485313, 2010; further: % of control where 0% means no effect; nearly all actives have a fitted effect of over 60% in size
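NPC1 promoter–luciferase Huh7 cells; 24 h compound; luminescence.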
* marks the source's active call; other numbers are inactive results; ? = inconclusive; . = not tested or not shown; [ ] = remark or other dose. The call rests on the fitted dose curve; in most records, active means well fitted curve in the direction sought with a large enough effect; inconclusive means small, poorly fitted or top-dose-only effect, or another doubt; inactive means no such curve, though single readings can be large; an effect the other way counts as inactive or inconclusive. Potency means the concentration at half of the fitted maximal effect.

SMILES | SMN2 splice up | FLuc modulator | Rab9 promoter act | ELG1 genotoxic | KinaseGlo FLuc | NPC1 promoter act
Cc1ccc(N2CC(NC(=O)C(=O)c3c[nH]c4ccccc34)CC2=O)cc1 (configuration not stated) | . | -4% | . | . | . | .
CC(C)=CCl | 25% | . | . | . | . | .
COC(=O)c1ccccc1NC(=O)c1ccc2nc(Cc3ccccc3)oc2c1 | . | -2% | . | . | . | .
Cc1cccc(OCCSc2nc(-c3cccs3)nc3cc(=O)[nH]n23)c1 | . | 15µM* | . | . | . | .
CC(C)(C)C(=O)Cn1c(=O)n(-c2ccc(Cl)c(Cl)c2)c(=O)c2c3c(sc21)CCCC3 | -2% | -6% | . | . | . | .
Cc1ccc2nc(-c3ccc(NC(=O)COC(=O)c4cncc(Br)c4)cc3)sc2c1 | 0.56µM* | 1.7µM* | 0.32µM* | 1.3µM* | -2% | ?
CCCSc1nc(N)c2c3c(sc2n1)CN(C)CC3 | 24% | ? | 2% | ? | -2% | 9%
CSc1ccccc1NC(=O)c1cc2ncc(Br)cn2n1 | 3.2µM* | 8.5µM* | ? | ? | -1% | 4%
Cc1cccc(-c2nc(SCC(=O)N3CCc4ccccc43)c3c(=O)n(C)c(=O)n(C)c3n2)c1 | . | -1% | . | . | . | .
O=c1[nH]c(N/N=C\c2ccc3c(c2)OCO3)nc2ccccc12 | 8.9µM* | 3.8µM* | 0.56µM* | ? | -22% | 0.79µM*
CSc1ccc(-c2nc3cnccn3c2Nc2ccc3c(c2)OCO3)cc1 | -2% | 19µM* | -4% | -1% | -1% | 0%
CCN1CCN(Cc2c(O)ccc3oc(C)c(C(=O)Nc4cccc(C(F)(F)F)c4)c23)CC1 | . | 0% | . | . | . | .
COc1ccc(C2CC(=O)c3cc(-c4nc(-c5cccc([N+](=O)[O-])c5)cs4)c(=O)n(-c4ccccc4N)c3C2)cc1 (configuration not stated) | 12% | -6% | . | . | . | .
CCS(=O)(=O)N1CCc2cc(C(=O)NCc3ccc(Cl)cc3)ccc21 | . | -2% | . | . | . | .
COc1ccc(-n2c(C)cc(/C=C3\C(=O)NN(c4ccccc4)C3=O)c2C)cc1 | ? | 2.7µM* | 27% | ? | 0% | ?
Cc1ccc(NC(=O)CC2Sc3ccccc3NC2=O)c(Br)c1 (configuration not stated) | -2% | -5% | . | . | . | .
Cc1ccc(OCC(=O)N2CCCCC2)c(Br)c1 | 20µM* | ? | ? | 15% | 2% | ?
Cc1cc(C)n(CC(O)Cn2c3ccccc3c3ccccc32)n1 (configuration not stated) | 13µM* | 2% | -5% | -2% | 2% | 0%
COc1cc(Cl)c(C)cc1NC(=O)COc1ccccc1[N+](=O)[O-] | 14% | 2% | ? | 8% | 0% | 3.2µM*
COc1cc(OC)cc(C(=O)Nc2ccc(S(=O)(=O)N3CCCCC3c3cccnc3)cc2)c1 (configuration not stated) | . | -7% | . | . | . | .
COc1ccc(Oc2nnc(C)c3ccccc23)cc1 | ? | 12µM* | 4µM* | ? | 14% | 2.5µM*
Cc1ccc(C(=O)Nc2ncc(Cc3ccccc3)s2)o1 | . | 0.95µM* | 3.2µM* | ? | . | 1.4µM*
O=C(CNC(=O)c1ccccn1)N/N=C/c1ccccc1 | 7% | ? | -1% | 1% | -1% | -2%
CCc1ccc(-c2ccc(SCC(=O)Nc3nnc(C)s3)nn2)cc1 | 13µM* | 0.3µM* | 1.3µM* | ? | -5% | 2.2µM*
CCCCNc1c(-c2cccc(-c3cc(C(C)=O)cs3)c2)nc2cc(C)ccn12 | . | 6µM* | 5% | -11% | . | 13%
SMILES | SMN2 splice up | FLuc modulator | Rab9 promoter act | ELG1 genotoxic | KinaseGlo FLuc | NPC1 promoter act
COC(=O)C1(Cc2ccccc2)C=C2C(=C(C(C)C)C(=O)C2C)CN1 (configuration not stated) | -34% | . | . | . | -2% | .
CCCCNC(=O)/C(C#N)=C/c1cccnc1 | 5µM* | 1% | 3% | 13% | 0% | 4%
O=C(CS(=O)(=O)Cc1ccccc1)Nc1nc2ccccc2s1 | -9% | -21% | 2% | 3% | 2% | 1%
Cc1cccc(NC(=S)N2CCCCC2c2cccnc2)c1C (configuration not stated) | . | 1% | 1% | 1% | . | -2%
Cc1cc(C(=O)Nc2nc3ccc(S(C)(=O)=O)cc3s2)c(C)o1 | 5.6µM* | 0.85µM* | 3.2µM* | 8.2µM* | ? | ?
COc1cccc(C(=O)Cn2c(NCCO)nc3ccccc32)c1 | 4% | -2% | 1% | 0% | 0% | -2%
CC1C=CCC2C(=O)N(c3cccc(C(=O)N4CCN(c5ccc(F)cc5)CC4)c3)C(=O)C12 (configuration not stated) | ? | 12µM* | 3.2µM* | ? | -6% | 2.8µM*
O=C(OCC(=O)N1CCN(C(=O)c2ccco2)CC1)c1cn(-c2ccccc2)nc1-c1ccccc1 | -11% | 17µM* | -4% | -4% | -7% | 1%
Cc1ccc(-n2ncc3c(NCCCn4ccnc4)ncnc32)c(C)c1 | -25% | 0% | -7% | -2% | -3% | 0%
COc1ccccc1/C=C/C=N/n1c(-c2ccncc2)n[nH]c1=S | 15% | 12µM* | 2% | 3% | 1% | -4%
O=C(Nc1ncc(Cc2ccc(SC(F)F)cc2)s1)c1ccccc1 | -1% | 13µM* | 5% | 12% | -1% | -3%
CC(C)(C)C(=O)CSc1ncnc2c1cnn2-c1ccccc1 | . | 1.2µM* | 0.63µM* | ? | . | 0.71µM*
Cc1cccc(OCC(=O)Nc2ccc(NC(=O)c3ccccc3)cc2)c1 | . | 3% | 27% | 1% | . | 10%
Cc1c(-c2nc(-c3ccncc3)no2)cccc1[N+](=O)[O-] | . | -15% | 22% | 4% | . | 26%
Nc1c(N)c2ccccc2oc1=O | 3% | -13% | 1% | 5% | 4% | 8%
C=C(C)C(O)/C=C/c1ccc(C(F)(F)F)cc1 (configuration not stated) | 1% | . | . | . | 0% | .
CCCn1nnc(NC(=O)c2ccc3ccccc3c2)n1 | . | 15µM* | ? | 3% | 3% | ?
Cc1ccc(-n2nc(-c3ccc(N)cc3)cc2N)cc1 | 11µM* | 19µM* | ? | ? | 4% | ?
O=C(COc1ccc2ccccc2c1Br)N1CCCCC1 | . | 15µM* | ? | 18µM* | . | 4%
CCOC(=O)Cc1csc(NC(=S)NC(=O)c2ccccc2)n1 | -14% | ? | -10% | -3% | -1% | 1%
COc1ccccc1-c1noc(-c2ccco2)n1 | 13µM* | 11µM* | 3.2µM* | 6.5µM* | -18% | 3.5µM*
CN1/C(=C\C(=O)c2cccc([N+](=O)[O-])c2)Sc2ccccc21 | . | 1.3µM* | 2µM* | 9.2µM* | . | 1.3µM*
CC(C)(C)CC(C)(C)c1ccc(O)c(C[N+](C)(C)[O-])c1 | 1%[9.22 µM] | . | . | . | -4%[7.66 µM] | .
